Laboratory results published in PubChem BioAssay (Tox21).
Records with an inconclusive call do not appear. Values without a mark were called inactive. Activity calls are given as the source filed them. The call rests on the fitted dose curve.

Assay: p53 small molecule agonists, cell-based qHTS assay with rat liver microsomes: qHTS cell viability counter screen (AID 1963580); further: nearly all actives have a fitted effect of over 45% in size
Settings: p53RE-bla HCT-116 + rat microsomes, ATP viability, 16 h; series mostly up to 66 µM; activity change, negative = cytotoxicity: at the top concentration
Description: National Center for Advancing Translational Sciences [NCATS]
Division of Preclinical Innovation [DPI]
U.S. Environmental Protection Agency [EPA]
National Institutes of Environmental Health Sciences [NIEHS]
National Toxicology Program [NTP]
U.S. Food and Drug Administration [FDA]
p53, a tumor suppressor protein, is activated following cellular insult, including DNA damage and other cellular stresses. The activation of p53 regulates cell fate by inducing DNA repair, cell cycle arrest, apoptosis, or cellular senescence. The activation of p53, therefore, is a good indicator of DNA damage and other cellular stresses. The CellSensor p53RE-bla HCT-116 cell line contains a stably integrated beta-lactamase reporter gene under control of the p53 response elements. The activation of the reporter gene under culture conditions can be detected by fluorescence intensity. This cell line was used to screen the Tox21 10K compound library in the condition of presence of rat liver microsomes and to identify agonists that activate the p53 signaling pathway after in vitro metabolic activation (Ooka et al., Archive of Toxicology 96:1975-1987, 2022). The cytotoxicity of the Tox21 compound library against the p53 RE-bla HCT-116 cell line was tested in parallel by measuring the intra cellular ATP content in the same wells.
Tox21 Assay Protocol Summary:
The p53RE-bla cells were dispensed at 4,000cells/3ul/well in 1536-well black-clear bottom plates. After the assay plates were incubated at 37 C, 5% CO2 incubator for 5 hours, 23 nL of compounds dissolved in DMSO, positive controls or DMSO only was transferred to the assay plate. Following compound addition, 3 uL of rat liver microsomes (Molecular Toxicology, Boone, NC) at final concentration of 0.5 mg/mL and 1uL of B-Nicotinamide adenine dinucleotide 2'-phosphate (NADPH) at final concentration of 0.5 mg/mL were transferred to the assay plate. The plates were incubated at 37 C for 16 hours. 1 uL of LiveBLAzer detection mixture was added to each well and the plates were incubated at room temperature in the dark for 2 h. Fluorescence intensity at 460 and 530 nm emission and 405 nm excitation were measured by an Envision plate reader. For cell viability readout that measures cytotoxicity, 4 ul/well of CellTiter-Glo reagent was added into the assay plates using a Flying Reagent Dispenser. After 30 min incubation at room temperature, the luminescence intensity in the plates was measured using a ViewLux plate reader.
On the % scale 0 is the no-effect control and ±100 the full control effect; potency means the concentration at half of the fitted maximal effect.

SMILES | activity change, negative = cytotoxicity | Potency
CC(=O)c1cc2c(cc1C)C(C)(C)C(C)CC2(C)C (stereo not given) | -23.9% | –
CNC(=O)Oc1cc(C)c(N(C)C)c(C)c1 | -1.57% | –
C[C@]12CC[C@H]3[C@@H](CCC4=CC(=O)CC[C@@H]43)[C@@H]1CC[C@@H]2OC(=O)CCc1ccco1 | 0.721% [at 30.3 µM] | –
C[C@H](CN1CCOCC1)C(C(=O)N1CCCC1)(c1ccccc1)c1ccccc1 | -21.2% | –
O=C(NC(=O)c1c(F)cccc1F)Nc1cc(Cl)c(OC(F)(F)C(F)F)c(Cl)c1 | -5.38% | –
O=NN1CCN(N=O)CC1 | 1.56% | –
Clc1ccc(CO/N=C(\Cn2ccnc2)c2ccc(Cl)cc2Cl)c(Cl)c1 | -12.4% [at 30.3 µM] | –
C=CCC1(C(C)CC)C(=O)NC(=O)NC1=O (stereo not given) | -15.7% [at 30.3 µM] | –
O=C(O)C(Br)CBr (stereo not given) | 2.04% | –
C#CCC1=C(C)C(OC(=O)C2C(C=C(C)C)C2(C)C)CC1=O (stereo not given) | 5.29% | –
Fc1ccc(C2(Cn3cncn3)OC2c2ccccc2Cl)cc1 (stereo not given) | -7.9% | –
N#Cc1cc(I)c(O)c(I)c1 | – | 45.8 µM (active)
O=CNC(N1CCN(C(NC=O)C(Cl)(Cl)Cl)CC1)C(Cl)(Cl)Cl (stereo not given) | 0% | –
CCOP(=O)(NC(C)C)Oc1ccc(SC)c(C)c1 (stereo not given) | -3.96% | –
COC(=O)C(c1ccccc1)C1CCCCN1 (stereo not given) | 3.4% | –
CN1C(=O)CN=C(c2ccccc2)c2cc([N+](=O)[O-])ccc21 | 0.334% [at 30.3 µM] | –
O=C(O)CC(Cl)C(=O)O (stereo not given) | -3.24% | –
C=C(Cl)Cl | -3.39% | –
N#CCCl | -9.34% | –
COP(=S)(OC)Oc1ccc([N+](=O)[O-])cc1Cl | 9.97% | –

SMILES | activity change, negative = cytotoxicity | Potency
c1ccc2cc3c(cc2c1)-c1cccc2cccc-3c12 | 9.04% | –
OP(O)c1ccccc1 | 0.126% | –
O=C(NC(O)C(Cl)(Cl)Cl)NC(O)C(Cl)(Cl)Cl (stereo not given) | 3.81% [at 30.3 µM] | –
COc1ccc2c(C(=O)c3ccc(Cl)cc3)c(C)n(CC(=O)O)c2c1 | 4.24% [at 30.3 µM] | –
O=c1[nH]c2ccccc2n1C1CCNCC1 | 0.853% [at 30.3 µM] | –
CCCN1CCC[C@@H]2Cc3nc(N)ncc3C[C@H]21 | -8.45% [at 30.3 µM] | –
CCCSC(=O)N(CCC)CCC | -0.908% | –
O=C(N[C@H]1N=C(c2ccccc2F)c2cccc3c2N(CC3)C1=O)c1cc2ccccc2[nH]1 | 1.84% [at 30.3 µM] | –
CCOP(=S)(OCC)Oc1cc(Cl)c(Br)cc1Cl | 7.24% | –
N#C/C=C/c1ccccc1 | -5.57% | –
Cc1c([N+](=O)[O-])c(C)c([N+](=O)[O-])c(C(C)(C)C)c1[N+](=O)[O-] | -10.6% | –
CC(=O)O[C@H]1CC[C@@]2(C)C(=CC[C@@H]3[C@@H]2CC[C@]2(C)C(=O)CC[C@@H]32)C1 | 2.73% | –
CO/C=C(/C(=O)OC)c1ccccc1COc1cccc(C(F)(F)F)n1 | 0.295% | –
OC(Cn1cncn1)(c1ccc(F)cc1)c1ccccc1F (stereo not given) | 4.82% | –
[Cl][Hg][c]1ccccc1 | – | 8.14 µM (active)
CCO/N=C(\CC)C1=C(O)CC(c2c(C)cc(C)cc2C)CC1=O (stereo not given) | 13.9% | –
NC(=O)C(Cl)Cl | 2% | –
CCNc1nc(NC(C)C(C)C)nc(SC)n1 (stereo not given) | 18.9% | –
CCC(C(N)=O)N1CCCC1=O (stereo not given) | -1.39% [at 30.3 µM] | –
O=C(O)C(F)(F)C(F)(F)C(F)(F)C(F)(F)C(F)(F)F | 0.744% | –
